Compound activity deposited in PubChem BioAssay by National Center for Advancing Translational Sciences (NCATS).
ATXN2 expr inh: inhibitors of ATXN2 expression; HEK-293 ATXN2-luciferase reporter, luminescence, 24 h; Potency, µM (doses to about 57 µM), inactives show top-dose activity change, negative = inhibition, hits mostly inhibitors; actives 0.72% (n = 360,000); AID 1745845; note: % is set by controls: 0 for no effect and ±100 for the full control effect; nearly all actives have a fitted effect of over 55% in size
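ATXN2-luciferase reporter cells (luciferase flanked by upstream and downstream ATXN2 gene portions) were treated 24 h at 37 °C with compounds at up to 57 uM. SteadyGlo luminescence gave expression; GF-AFC fluorescence gave viability.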
HT1080 IDH1KD tx: HT-1080 IDH1 knockdown cell toxicity (counter line) | HT-1080 IDH1 knockdown viability, ATP luminescence, 48 h | Potency, µM (titrated, usually from 46.1 µM), for inactives: at the highest dose activity, negative = toxicity, actives largely listed as cytotoxic | actives 2% (n = 360,000);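 note: 0% = DMSO wells and -100% = cell-free medium wells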
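IDH1KD HT-1080 cells, 750/well, RPMI + 5% FBS; compound pinned after 2 h settling; 48 h, 37 °C; CellTiter-Glo luminescence; % activity normalised to DMSO and no-cell wells; curves fitted, classed by r2 and efficacy.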
TGFb inhibitor: TGF-b pathway inhibition. HepG2 CAGA-GFP TGF-b/SMAD3 reporter, GFP fluorescence, 18 h; TGF-beta stimulated, 500 pg/mL final. Potency, µM (series often up to 46.1 µM), for inactives: at the top dose activity, negative = inhibition, hits mostly inhibitors. actives 1.2% (n = 410,000). AID 588855; note: % is set by controls: 0 for no effect and ±100 for the full control effect; nearly all actives have a fitted effect of over 65% in size
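Cell-based qHTS in HEPG2 carrying a CAGA-GFP Smad reporter; compounds added before 500 pg/mL final TGF-beta, 18 h incubation at 37 degrees C, GFP fluorescence quantified per cell by imaging cytometry.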
HT1080-NT tox: kills 2HG-producing HT-1080-NT fibrosarcoma cells | HT-1080-NT fibrosarcoma viability, CellTiter-Glo ATP luminescence, 48 h | Potency, µM (doses to about 46.1 µM), for inactives: at the highest dose activity, negative = less viability, most hits filed as cytotoxic | actives 1.6% (n = 360,000);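 note: NT is the 2HG producing partner of a matched IDH1 knockdown line; 0% = DMSO-treated cells and -100% = media-only wells without cells; nearly all actives have a fitted effect of over 55% in size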
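A 48-hour cytotoxicity screen used HT-1080-NT cells plated 2 hours before compound delivery. ATP-based CellTiter-Glo luminescence measured viability, normalized to DMSO and no-cell controls.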
S2 tox: cell viability loss in ATXN counter-screen; S2 cells (HEK-293 line with an ATXN2-luciferase reporter) viability, CellTiter-Fluor protease fluorescence, 24 h; Potency, µM (doses to about 56.7 µM), most hits filed as cytotoxic; actives 0.49% (n = 400,000); note: nearly all actives have a fitted effect of over 40% in size
HepG2 viability: HepG2 cytotoxicity, counter-screen for TGF-b inhibitors; HepG2 CAGA-GFP viability, ATP luminescence, 18 h; Potency, µM (highest dose often 46.1 µM), inactives show at the top dose activity change, negative = cytotoxicity, usual class: cytotoxic; actives 0.76% (n = 410,000)
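HepG2 CAGA-GFP cells (1000/well, DMEM with 1% FBS) received compound, then TGF-beta at 500 pg/mL final, and were incubated 18 hours at 37 degrees C. Viability was read by CellTiter-Glo luminescence. Media-only wells were set as complete cell-killing and DMSO as no toxicity.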
* hit, by the source's call; i = inactive; ? = inconclusive; · = not tested or not shown; [ ] = another dose, or the depositor's remark. A selection: hits, their analogues and other compounds. The true share with any hit is near 3.8%. Calls come from the whole dose curve; as a rule, active = well fitted curve in the direction sought with a large enough effect; inconclusive = small, poorly fitted or top-dose-only effect, or another doubt; inactive = no such curve, though single readings can be large; an effect the other way counts as inactive or inconclusive. Potency is the fitted concentration of half-maximal effect.

SMILES	ATXN2 expr inh	HT1080 IDH1KD tx	TGFb inhibitor	HT1080-NT tox	S2 tox	HepG2 viability
O=C(N/N=C/c1ccccc1Cl)c1[nH]c2ccc(Br)cc2c1-c1ccccc1	?	0.461µM*	84.1%	0.517µM*	i	-26.5%
CCCCCc1cc(=O)oc2c(C(CCN3CCCC(C)C3)c3ccc(N(C)C)cc3)c(OC)cc(OC)c12 (stereo not drawn)	?	-24.6%	?	?	·	-76.2%
CC(C)(C)NC(=S)N/N=C/c1c(Cl)cccc1Cl	·	0.3%	-21.1%	-2.9%	i	-25.1%
FC(F)(F)c1cnc(NNC(=S)Nc2ccc(Cl)cc2)c(Cl)c1	?	?	2.82µM*	?	?	-61.6%
CC(=O)c1ccc(NC(=O)COCc2cc(-c3ccco3)on2)cc1	·	·	-1.5%	·	·	-8.2%
O=C(c1cncs1)N(Cc1cc2cc3c(cc2nc1N1CCOCC1)CCC3)CC1CCCO1 (stereo not drawn)	·	·	·	·	i	·
O=C(N/N=C/c1cc(Br)ccc1O)c1ccccc1Cl	?	16.4µM*	?	?	i	-48.2%
O=C(Nc1nsc(-c2ccccc2)n1)c1ccc(F)cc1	35.2%	7.8%	-4.9%	-0.6%	i	2.82µM*
O=C(O)Cc1ccc2c(c1)C(=O)c1ccccc1CO2	10.8%	·	·	·	i	·
CCc1cc(C(=O)N2CCN(C(=O)c3ccccc3)CC2)sc1C	-18.0%	-1.2%	0.0%	-1.2%	i	5.01µM*
O=S(=O)(CCSc1nc2ccccc2s1)c1nc2ccccc2s1	?	20.6µM*	?	20.6µM*	15.8µM*	-96.4%
CN(C)c1ccc(C=Nc2cnc3ccccc3c2)cc1	·	·	6.4%	·	·	-6.0%
C[n+]1ccnc2cc(Cl)ccc21	·	·	1.12µM*	·	·	1.41µM*
COc1ccc(C2C(C#N)=C(N)Oc3cc(N)ccc32)cc1 (stereo not drawn)	·	1.6%	5.9%	1.8%	i	18.6%
COc1ccc(NC(=O)C2Cc3c(-c4cccc(C(N)=O)c4)ccnc3O2)cn1 (stereo not drawn)	0.1%	20.6µM*	8.2%	?	i	0.5%
Clc1ccc2ncc(-c3nnnn3-c3ccccc3)c(-c3ccccc3)c2c1	-29.5%	?	?	20.6µM*	i	-14.6%
O=c1[nH]c(/C=C/c2ccccc2F)nc2ccccc12	·	5.8µM*	0.0%	?	i	4.1%
Cc1ccc2nc(-c3ccco3)c(CC(C)(C)C)n2c1	?	8.4%	?	-1.6%	20µM*	-29.5%
COc1ccc(-c2nc3sc(CCNC(=O)c4ccc(Br)o4)c(C)n3n2)cc1	-37.9%	·	?	·	?	-42.5%
CC1CCN(C2=C(NS(=O)(=O)c3ccccc3)C(=O)c3ccccc3C2=O)CC1	-7.3%	?	?	-26.8%	?	-39.2%
COc1ccc(C(=O)Nc2nc3ccccc3s2)c(OC)c1	0.794µM*	20.6µM*	12.0%	20.6µM*	i	17.8µM*
CCCC1=Nc2cc(C(=O)N3CCCC3)ccc2Sc2ccc(C)cc21	-8.6%	?	-8.1%	-14.0%	i	-6.6%
CCOc1ccc(CN(CCc2ccc3c(c2)OCO3)Cc2cc(OC)c(OC)cc2OC)cc1	·	·	11.2µM*	·	·	-24.3%
COC(=O)CNC(=O)N1CCN(S(=O)(=O)c2ccc3c(ccn3C)c2)CC1	8.9%	·	-20.5%	·	i	-3.5%
CCc1ccc(CNC(=O)c2cnc3sc(N4CCCC4)nn3c2=O)cc1	·	·	?	·	·	2.9%
SMILES	ATXN2 expr inh	HT1080 IDH1KD tx	TGFb inhibitor	HT1080-NT tox	S2 tox	HepG2 viability
C[C@H]1c2cccc(O)c2C(O)=C2C(=O)[C@]3(O)C(O)=C(C(N)=O)C(=O)[C@@H](N(C)C)C3[C@@H](O)C21 (stereo partly drawn)	-9.7%	23.1µM*	37.9%	?	i	1.1%
Cc1cnc(C)c(-c2ccc(F)c3c2OC(CNC(=O)Cc2c(F)cccc2F)C3)n1 (stereo not drawn)	·	·	·	·	i	·
COc1ccccc1NC(=O)C(=O)NCC(c1ccc2c(c1)OCO2)N1CCOCC1 (stereo not drawn)	5.9%	·	5.1%	·	i	3.5%
CCCn1c(SCC(=O)N2N=C3/C(=C/c4ccc(OC)cc4)CCCC3C2c2ccc(OC)cc2)n[nH]c1=O (stereo not drawn)	?	11.6µM*	12.6µM*	7.31µM*	·	-64.8%
Cc1cc(C(=O)N/N=C/c2ccc([N+](=O)[O-])cc2)c2ccccc2n1	?	4.61µM*	0.0%	18.4µM*	i	54.0%
O=c1c2sc3ccccc3c2n(Cc2cccc(Cl)c2)c(=O)n1Cc1ccco1	4.3%	·	-3.5%	·	i	-46.8%
Cc1nc(C(F)(F)F)c(C(=O)N/N=C(\N)c2ccccn2)s1	?	16.4µM*	-20.6%	?	?	-12.1%
CCOc1cc(CNCCCN2CCOCC2)cc(Br)c1OCc1ccccc1Cl	-22.4%[11.3 µM]	8.2µM*	14.1µM*	7.31µM*	?	-93.5%
CC(C)(C)c1ccc(C(=O)C[n+]2ccccc2Cl)cc1	·	·	-9.6%	·	·	-0.6%
Fc1ccc(Nc2nc3nonc3nc2Nc2cccc(C(F)(F)F)c2)cc1	·	·	0.708µM*	·	·	-109.1%
O=C(CN1Cc2ccccc2OC(c2ccccc2)C1)NCc1cccnc1 (stereo not drawn)	·	·	·	·	i	·
CCCc1nc2ccc(C)cn2c1Cc1cccc(F)c1	-36.9%	?	?	-18.0%	?	-23.2%
CN(c1ccccc1)c1ccc(/C=N/NC(=O)CC#N)cc1	12.6µM*	-25.2%	-9.1%	-5.5%	i	-6.7%
COCCNC(=O)c1nn(-c2ccc(C)cc2)c(=O)n(C)c1=O	-3.5%	·	15.4%	·	i	1.2%
C/C(=N/NC(=O)COc1cc(C)ccc1C(C)C)C(=O)O	16.0%	6.51µM*	-9.3%	?	?	-2.9%
O=C(Nc1nc2c(F)cccc2s1)c1ccc([N+](=O)[O-])o1	-13.5%	-6.6%	3.6%	1.4%	i	-20.1%
O=C(c1ccncc1)N(Cc1cc2ccccc2[nH]c1=O)C1CCCCC1	-8.1%	5.62µM*	-18.4%	7.08µM*	i	-69.5%
C[N+](C)(C)CCC(=O)N1C/C(=C/c2ccccc2)C(=O)/C(=C\c2ccccc2)C1	8.44µM*	4.11µM*	7.94µM*	?	·	-99.8%
